Screening results (PubChem)
GALK inhibitor = qHTS Assay for Inhibitors of Human Galactokinase (GALK); P51570; Purified GALK, Kinase-Glo residual ATP luminescence; Potency, µM (doses to about 57.5 µM), without a hit: at the top dose activity change, negative = inhibition, most hits filed as inhibitors; actives 0.007% (n = 270,000); AID 1868, 2009; further: potency means the concentration at half of the fitted maximal effect; on the % scale 0 is the no-effect control and ±100 the full control effect
Target sequence (P51570 whole entry, looked up): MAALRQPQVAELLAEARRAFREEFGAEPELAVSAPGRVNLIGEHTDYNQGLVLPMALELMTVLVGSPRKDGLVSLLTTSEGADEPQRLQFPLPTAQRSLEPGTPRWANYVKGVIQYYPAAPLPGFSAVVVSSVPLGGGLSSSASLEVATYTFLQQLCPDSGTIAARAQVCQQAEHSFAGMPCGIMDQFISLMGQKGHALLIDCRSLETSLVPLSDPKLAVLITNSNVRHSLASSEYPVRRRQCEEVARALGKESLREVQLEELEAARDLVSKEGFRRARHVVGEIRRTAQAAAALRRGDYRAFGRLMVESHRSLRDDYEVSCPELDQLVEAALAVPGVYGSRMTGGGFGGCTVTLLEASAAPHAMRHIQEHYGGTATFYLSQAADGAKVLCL
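ATP-depletion format; final 35 uM ATP, 100 uM D-galactose, 5 nM enzyme; pH 8.0 HEPES/Mg2+ buffer; 60 min RT; luminescence read 10 min after detection reagent.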
Giardia killer = Small Molecules that selectively kill Giardia lamblia: qHTS; AID 540267, 2011; Giardia lamblia trophozoite viability; activity change, % at 7.66 µM, hits read low; actives 0.15% (n = 340,000); in the data active means activity change below about -80%; inconclusive means between about -30% and that limit;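 further: parasites exposed to compound for two days anaerobically before the ATP read; on the % scale 0 is the no-effect control and ±100 the full control effect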
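Viability, read as ATP luminescence: trophozoites at 100 cells/well, compound added, 48 hrs anaerobic at 37 deg C, then 15-30 min room-temperature development before reading.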
rTrxR1 inhibitor = qHTS Assay for Inhibitors of Mammalian Selenoprotein Thioredoxin Reductase 1 (TrxR1): qHTS; recombinant rTrxR1, NADPH fluorescence consumption, selenite substrate; Potency, µM (doses to about 114 µM), without a hit: at the top dose activity change, negative = inhibition, usual class: inhibitors; actives 1% (n = 390,000); AID 588453, 2011; further: potency means the concentration at half of the fitted maximal effect; on the % scale 0 is the no-effect control and ±100 the full control effect; nearly all actives have a fitted effect of over 65% in size
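Rat TrxR1 (90 nM in the dispensed reagent) was pre-reduced with 400 uM NADPH for 5 min at room temperature, then incubated with compound for 15 min. After 400 uM selenite was added, NADPH fluorescence (Ex 340/Em 450 nm) was followed for 8 min.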
GCN5L2 inh-1 = qHTS Assay for Inhibitors of GCN5L2; AID 504327, 2011; actives 0.21% (n = 390,000); Potency, µM (titrated, usually from 58.9 µM), without a hit: at the highest dose activity change, negative = inhibition, actives largely listed as inhibitors; GCN5L2 HAT assay, ThioGlo1 CoA-SH fluorescence; further: potency means the concentration at half of the fitted maximal effect; on the % scale 0 is the no-effect control and ±100 the full control effect
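qHTS, 1536-well. 20nM enzyme, pH 7.5 HEPES/EDTA/Tween-20 buffer; 15 min compound preinc., RT. Start: 75uM H3(1-25), 70uM AcCoA, 50uM ThioGlo1. Read Ex340/Em540 at t=0 (autofluorescence flag) and t=20 min.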
TrxR1 substrate = qHTS Assay for Substrates of Mammalian Selenoprotein Thioredoxin Reductase 1 (TrxR1): qHTS | Thioredoxin reductase 1, cytoplasmic (Rattus norvegicus), O89049 | purified TrxR1 substrate turnover, NADPH consumption readout | Potency, µM (top dose mostly 114 µM), for inactives: top-dose activity change, negative = substrate turnover | actives 0.01% (n = 390,000) | AID 588456, 2011; further: potency means the concentration at half of the fitted maximal effect; on the % scale 0 is the no-effect control and ±100 the full control effect; nearly all actives have a fitted effect of over 50% in size
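Rat TrxR1, dispensed at 90 nM, was prereduced with 400 uM NADPH (final) for 5 min at ~22 deg C, then incubated with compound 15 min before 400 uM selenite. A first-read NADPH fluorescence drop versus no-compound background flagged substrates.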
Pin1 inhibitor = qHTS Assay to Find Inhibitors of Pin1; AID 504891, 2011; Pin1 FP peptide displacement, HiFluor488, 10 min; actives 0.009% (n = 390,000); Peptidyl-prolyl cis-trans isomerase NIMA-interacting 1 (Homo sapiens), Q13526; Potency, µM (series often up to 115 µM), for inactives: top-dose activity, negative = inhibition, most hits filed as inhibitors; active means well fitted inhibition curve with a large enough effect in the polarisation, with a control signal flat, not every such curve was filed as active; inconclusive means small, poorly fitted or top-dose-only effect, or effect the other way, or a change in a side signal; inactive means no such curve, though single readings can be large or run the other way; the % refers to the polarisation; further: potency means the concentration at half of the fitted maximal effect; on the % scale 0 is the no-effect control and ±100 the full control effect
Target sequence (Q13526 whole entry, looked up): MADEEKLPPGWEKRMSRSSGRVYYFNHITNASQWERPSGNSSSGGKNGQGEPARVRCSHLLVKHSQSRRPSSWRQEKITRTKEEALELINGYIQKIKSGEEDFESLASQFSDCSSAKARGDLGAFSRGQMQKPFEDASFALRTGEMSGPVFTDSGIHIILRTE
GCN5L2 inh-2 = qHTS Assay for Inhibitors of GCN5L2: Hit confirmation; shares compounds with GCN5L2 inh-1; GCN5L2 HAT, ThioGlo1 CoA fluorescence, 20 min; Potency, µM, usual class: inhibitors; actives 70% (n = 140); AID 588347, 2011
An asterisk follows results filed as active; ? = inconclusive; nt = no result shown; [ ] = dose if it differs, or a comment. Only some compounds are listed: those with a hit (about 1.3% of all), similar ones and a draw of the others. Unless noted, the call rests on the fitted dose curve; in most records, active means well fitted curve in the direction sought with a large enough effect; inconclusive means small, poorly fitted or top-dose-only effect, or another doubt; inactive means no such curve, though single readings can be large; an effect the other way counts as inactive or inconclusive.

SMILES | GALK inhibitor | Giardia killer | rTrxR1 inhibitor | GCN5L2 inh-1 | TrxR1 substrate | Pin1 inhibitor | GCN5L2 inh-2
Cc1ccc(CONC(=O)c2cccc([N+](=O)[O-])c2)cc1 | nt | -11.7 | -8.4% | -1.3% | -6.2% | 1.7% | nt
C(=Cc1cccnc1)c1ccncc1 | nt | -9.3 | 11.2%[2.29 µM] | nt | 4.4%[57.1 µM] | -2.2% | nt
N=C1/C(=C/c2ccc(-c3cccc(C(=O)O)c3)o2)C(=O)N=C2SC=C(c3ccccc3)N12 | -3.9% | -4.8 | ? | 22.4µM* | -12.7% | ? | 16.2*
CCc1ccc([C@@H]2CC=C(C(=O)O)[C@H](c3ccc(C(C)(C)C)cc3)N2S(=O)(=O)c2ccc(C)cc2)cc1 | nt | -14.8 | 1.7% | 17.8µM* | -2.4% | nt | 18.2*
CCC1CCCCC1 | nt | nt | nt | -10.0% | nt | nt | nt
O=C1CSC(=S)N1/N=C/c1c(F)cccc1F | -5.8% | 7.0 | ? | 0.0% | 8.7% | -10.6% | nt
COc1ccc(OC)c(CCNC(=O)c2csc3c2CCCCC3)c1 | nt | nt | -8.5% | -6.9% | -4.7% | 3.1% | nt
C#CCSc1nncn1C(=O)/C=C/c1ccccc1 | nt | -9.0 | 22.4µM* | -29.2% | 6.2% | 6.8% | nt
O=C(CN1CCCC1c1cccs1)N1CCN(S(=O)(=O)c2cccc(F)c2)CC1 (stereo not given) | nt | -25.0 | 24.0% | -1.8% | 0.1% | -2.2% | nt
CCOC(=O)c1cnc2cc(C)nn2c1-c1ccccc1 | -3.7% | -12.3 | 17.6%[57.1 µM] | 39.8µM* | 13.9%[57.1 µM] | -6.5% | 14.5*
Cc1ccc(Nc2cc(C)nc(-c3ccccc3)n2)cc1 | nt | 5.5 | 1.1% | -0.7% | -2.7% | 0.0% | nt
CC(=O)N1/C(=C/c2ccc(N(C)C)cc2)C(=O)c2ccccc21 | -1.2% | -16.5 | 39.8µM* | -13.2% | -5.1% | 33.1% | nt
COc1ccc(C2NC(Cc3ccccc3)(C(=O)O)C3C(=O)N(c4ccccc4OC)C(=O)C23)cc1 (stereo not given) | -1.5% | 30.3 | 56.2µM* | 2.6% | 7.0% | -0.1% | nt
CS(=O)(=O)Nc1cccc(-c2cncnc2NCc2cccnc2)c1 | nt | nt | nt | -1.8% | nt | nt | nt
O=C(Cc1ccccc1Cl)NO | nt | nt | 6.3% | nt | 0.1% | nt | nt
O=C(CCc1ccccc1)NN1C(=O)C2C3C=CC(O3)C2C1=O (stereo not given) | -0.1% | 12.3 | 44.7µM* | 3.6% | -8.4% | -3.8% | nt
COc1cccc(C2c3c(ncn(-c4ccc5c(c4)OCO5)c3=N)Oc3ccc4ccccc4c32)c1 (stereo not given) | nt | nt | nt | nt | nt | 16.9% | nt
CC(C)C12CN3CC(C(C)C)(CN(C1)C3c1ccc([N+](=O)[O-])o1)C2=O (stereo not given) | -0.7% | ? | -6.1% | -6.1% | -2.7% | -4.8% | nt
CCCCOc1ccccc1C(=O)Nc1nonc1-c1ccccc1 | nt | nt | -3.8% | -6.9% | -7.5% | 13.6% | nt
CCC1CN(S(=O)(=O)c2cc(-c3onc(C)c3C)ccc2C)c2cc(Cl)ccc2O1 (stereo not given) | nt | nt | 9.5%[57.1 µM] | -3.7% | -3.4%[57.1 µM] | -3.7% | nt
Oc1ccc(Cl)cc1/C=N/c1nccs1 | 1.4% | 6.2 | ? | 2.9% | 1.1% | 1.8% | nt
Cc1ccnc(NC(=O)c2cccc(S(=O)(=O)N3CCN(c4ccc(F)cc4)CC3)c2)c1 | nt | -7.9 | 12.7% | -1.6% | -1.7% | 16.9% | nt
O=C(C1=NN(c2ccccc2)C2C(=O)N(c3cccc(Cl)c3)C(=O)C12)c1ccccc1 (stereo not given) | 0.6% | 3.8 | 17.2%[57.1 µM] | 25.1µM* | -6.4% | ? | 36.3*
O=C(O)c1cccc2c1C(=O)c1ccc(-c3ccc(F)cc3OCc3ccccc3)cc1S2(=O)=O | nt | 38.6 | -25.3% | 22.4µM* | -4.3% | ? | ?
CCC(C)Sc1ccc(-c2nc3ccccn3c2NCc2ccccc2)cc1OC (stereo not given) | nt | -4.8 | 34.1% | 22.4µM* | 112.2% | 5.3% | ?
SMILES | GALK inhibitor | Giardia killer | rTrxR1 inhibitor | GCN5L2 inh-1 | TrxR1 substrate | Pin1 inhibitor | GCN5L2 inh-2
O=C(O)c1ccc(N2N=C(c3ccccc3)CC2c2ccccc2)cc1 (stereo not given) | 0.3% | 3.5 | 84.8% | 15.8µM* | 417.2% | -10.0% | 14.5*
COCCNc1nc(-c2c(C)noc2C)nc2ccccc12 | nt | nt | nt | -17.5% | nt | nt | nt
CCN(CC)c1ccc(CNS(=O)(=O)c2cc3c(cc2C)NC(=O)CO3)cc1 | nt | nt | 16.4%[57.1 µM] | -13.9% | -2.3%[57.1 µM] | -4.4% | nt
CCOc1cc(C2NC(=O)NC(O)(C(F)(F)F)C2C(=O)c2ccccc2)ccc1OC (stereo not given) | -0.8% | -4.6 | -14.2%[57.1 µM] | -8.2% | 2.1%[57.1 µM] | -2.4% | nt
COc1ccc(N2CSC3=C(C#N)C(c4ccc(OC)c(OC)c4)CC(=O)N3C2)c(OC)c1 (stereo not given) | 0.9% | 2.4 | ? | -24.8% | -3.5%[57.1 µM] | 35.8% | nt
CCOC(=O)c1c(S(=O)(=O)NCC(=O)Nc2cccc(CC)c2)c(C)n(C)c1C | nt | nt | 13.6%[57.1 µM] | -12.7% | 6.0%[57.1 µM] | 2.9% | nt
Cc1cc(NC(=O)/C=C/c2ccco2)ccc1NC(=O)c1ccccc1 | -6.7% | -24.2 | -3.1%[57.1 µM] | 3.16µM* | -1.9%[57.1 µM] | -1.3% | nt
COC(=O)c1scc2c(=O)cc(C(F)(F)F)[nH]c12 | -3.5% | 22.3 | 41.8% | 22.4µM* | 114.5% | ? | 36.3*
N#Cc1c(-c2cccs2)nc(SCc2ccc(Cl)cc2)[nH]c1=O | -12.0% | -20.5 | 22.8%[57.1 µM] | 25.1µM* | 8.4%[57.1 µM] | nt | 28.9*
Cc1cccc(C)c1Nc1c(-c2ccc(O)cc2)nc2sccn12 | nt | nt | 1.7% | -2.5% | -0.5% | -2.9% | nt
Cc1ccc(S(=O)(=O)N2[C@@H](c3ccc(C(C)(C)C)cc3)C(C(=O)O)=CC[C@H]2c2ccc(C(C)C)cc2)cc1 | nt | -15.8 | ? | 14.1µM* | -12.1% | nt | 12.9*
CC(=O)Nc1ccc(C2=NN(c3ccccc3)C(c3ccccc3)C2)cc1 (stereo not given) | 0.6% | 3.2 | 381.2% | ? | 239.5% | -6.9% | 36.3*
